Columns and labels:
[1] = system: Human papillomavirus type 1a protein E7 (residues 44-93); assay: small molecules binding HPV E7 44-93 – biochemical, small-molecule microarray, residues 44-93, 635 nm fluorescence, primary screen (AID 1108); conditions: fluorescence 635 nm, higher = more signal;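 also: E7 fragment applied at 1 µg/mL in TBST for 1 h at 4 C; score combines spot fluorescence with its signal to noise ratio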
[2] = hepatitis C replication reporter changes, two-sided – Huh7 cells, luciferase reporter, HCV replication inhibitor project, primary screen (AID 1109); conditions: Huh7 HCV replicon luciferase reporter, 48 h; higher = more signal;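 also: huh7 hepatoma cells harbouring a luciferase neomycin HCV replicon reporter; luciferase luminescence as measure of HCV replicon replication; test concentration not given here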
[3] = target: Left-right determination factor 2 (Homo sapiens) (UniProt O00292); assay: small molecules binding LEFTY2 protein – biochemical, small-molecule microarray, 635 nm fluorescence scan, primary screen (AID 1110); conditions: higher = more signal
[4] = target: Calmodulin-1 (Homo sapiens) (UniProt P0DP23); assay: small molecules binding calmodulin-1 with EGTA – biochemical, small-molecule microarray, Cy5-labelled CALM1, profiling panel (AID 1111); conditions: Cy5-CALM1 binding fluorescence, higher = more signal;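 also: labelled calmodulin applied in Tris saline Tween buffer holding calcium plus EGTA and DTT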
[5] = target: Calmodulin-1 (Homo sapiens) (UniProt P0DP23); assay: small molecules binding Ca-loaded calmodulin-1 – biochemical, small-molecule microarray, Cy5-labelled CALM1, plus calcium, artefact control for SMM control-protein annotation, profiling panel (AID 1112); conditions: Cy5-CALM1 binding fluorescence, higher = more signal;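 also: score merges spot fluorescence with signal to noise from triplicate slides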
[6] = probe aWnt5a binding to arrayed compounds – biochemical, biotinylated probe, 635/667 nm fluorescence, primary screen (AID 1113); conditions: small-molecule microarray, higher = more signal;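 also: score merges 667 nm fluorescence intensity with signal-to-noise per printed feature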
[7] = probe aShh binding to arrayed compounds – biochemical, biotinylated probe, 635/667 nm fluorescence, primary screen (AID 1114); conditions: small-molecule microarray, higher = more signal;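 also: probe is biotin-labelled aShh protein from a stem cell growth factor screen; measures binding of labelled protein to compounds printed on the slide; score merges feature fluorescence at 667 nm with signal-to-noise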
[8] = probe aNog binding to arrayed compounds – biochemical, biotinylated probe, 635/667 nm fluorescence, primary screen (AID 1115); conditions: small-molecule microarray, higher = more signal;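 also: probe is biotinylated aNog protein used at 0.15 µg/mL for 1 h at 4 C; z-score combines 667 nm fluorescence of each spot with its signal to noise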
[9] = target: Torsin-1A-interacting protein 1 (Homo sapiens) (UniProt Q5JTV8); assay: compound microarray binding of lysate hLAP1 – cell lysate, small-molecule microarray, COS7 lysate, 635/667 nm fluorescence, primary screen (AID 1116); conditions: 635 nm fluorescence, higher = more signal
[10] = target: Alpha-bungarotoxin (Bungarus multicinctus) (UniProt P60615); assay: compounds binding labelled alpha-BTX control protein – biochemical, small-molecule microarray, Alexa647 label, 635/667 nm fluorescence, artefact control for SMM control protein annotation, profiling panel (AID 1117); conditions: alpha-BTX-A647 binding fluorescence, higher = more signal
Sequence of Alpha-bungarotoxin (Bungarus multicinctus) (P60615 whole entry, looked up): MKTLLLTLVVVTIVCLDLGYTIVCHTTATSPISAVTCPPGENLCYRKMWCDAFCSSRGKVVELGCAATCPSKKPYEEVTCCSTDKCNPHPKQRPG

Sequence of Left-right determination factor 2 (Homo sapiens) (O00292 whole entry, looked up): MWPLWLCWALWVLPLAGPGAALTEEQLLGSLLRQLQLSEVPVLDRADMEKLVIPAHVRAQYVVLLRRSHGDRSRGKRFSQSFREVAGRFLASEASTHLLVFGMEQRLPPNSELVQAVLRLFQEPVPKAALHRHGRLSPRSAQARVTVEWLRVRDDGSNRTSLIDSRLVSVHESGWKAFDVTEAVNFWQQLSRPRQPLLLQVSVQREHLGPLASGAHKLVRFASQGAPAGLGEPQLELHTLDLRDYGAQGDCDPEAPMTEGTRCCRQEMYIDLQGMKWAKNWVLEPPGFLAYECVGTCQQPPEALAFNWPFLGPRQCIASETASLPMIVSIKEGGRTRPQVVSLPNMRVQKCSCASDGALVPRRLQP
Sequence of Torsin-1A-interacting protein 1 (Homo sapiens) (Q5JTV8 whole entry, looked up): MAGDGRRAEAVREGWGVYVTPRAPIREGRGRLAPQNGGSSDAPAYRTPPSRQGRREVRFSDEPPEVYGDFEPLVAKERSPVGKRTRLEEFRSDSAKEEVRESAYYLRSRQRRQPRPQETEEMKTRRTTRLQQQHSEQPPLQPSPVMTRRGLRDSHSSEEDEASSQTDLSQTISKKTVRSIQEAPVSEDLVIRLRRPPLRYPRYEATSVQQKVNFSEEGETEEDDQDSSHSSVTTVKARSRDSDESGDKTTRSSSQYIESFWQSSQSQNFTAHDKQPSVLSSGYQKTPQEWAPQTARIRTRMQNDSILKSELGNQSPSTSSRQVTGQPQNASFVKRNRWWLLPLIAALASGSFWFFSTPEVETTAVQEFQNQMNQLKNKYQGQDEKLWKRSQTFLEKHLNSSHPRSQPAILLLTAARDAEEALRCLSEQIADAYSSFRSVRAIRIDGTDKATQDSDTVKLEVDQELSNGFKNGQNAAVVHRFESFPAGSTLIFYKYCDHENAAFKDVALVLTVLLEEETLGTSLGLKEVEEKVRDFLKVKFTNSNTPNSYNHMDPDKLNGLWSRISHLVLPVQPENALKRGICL

Row | SMILES | composite z-score [1] | z-score [2] | composite z-score [3] | composite z-score [4] | composite z-score [5] | composite z-score [6] | composite z-score [7] | composite z-score [8] | composite z-score [9] | composite z-score [10]
1 | CCCCN1CC=CC23O[C@@H]4/C=C\CCCOC(=O)C4[C@H]2C(=O)N(CCCCCO)[C@@H]3C1=O (stereo not given in full) | -0.766 | -0.895 | -0.68 | -0.803 | -1.24 | -0.172 | -0.221 | -0.357 | 0.328 | -0.509
2 | CC(C)C(=C=CC[C@H](O)c1ccc(CO)o1)CCO | 1.21 | -1.12 | -0.0171 | -0.26 | -0.649 | -0.15 | -0.0793 | -0.0827 | 0.843 | 0.963
3 | [N-]=[N+]=Nc1ccccc1C[C@]1(C(=O)N2CCCCC2)COC(c2ccc(OCCCO)cc2)=N1 | 1.44 | -2.43 | -0.241 | 1.35 | 0.234 | 0.117 | -0.217 | -0.673 | 1.03 | 0.465
4 | C=CCN1C(=O)[C@]2(O[C@H](CCO)[C@@H]([Si](C)(C)c3ccc(OC)cc3)[C@@H]2C)c2cc(N(C=O)c3ccccc3)ccc21 | -0.823 | -5.14 | -0.155 | 0.393 | 0.217 | -0.096 | 0.0684 | 0.337 | 0.753 | 0.607
5 | O=C1OCCC=C[C@H]2OC34C=CCN(CCN5CCOCC5)C(=O)[C@H]3N(CCCCCO)C(=O)[C@@H]4C12 (stereo not given in full) | 0.57 | 0.305 | -0.529 | 0.667 | -0.836 | -0.147 | -0.237 | -0.103 | 2.24 | 1.88
6 | CCOc1cc(C(O)C2C=CC3C(=O)N(c4ccccc4)C(=O)C3N2Nc2ccc(C(C)C)cc2)ccc1O (stereo not given) | 1.45 | -0.517 | -0.211 | 0.983 | -0.0316 | 0.0433 | -0.0119 | 1.2 | -0.102 | 1.91
7 | COCC(=C=CC[C@H](O)c1cccc(OCCO)c1)C[C@H](O)c1cc(Cl)cc(Cl)c1O | 1.37 | -0.566 | 0.578 | -0.0781 | -0.821 | -0.0478 | 0.0639 | -0.328 | 1.12 | 0.0872
8 | COc1ccc(CCNC(=O)[C@@]2(c3ccc([N+](=O)[O-])cc3)CC(=O)N(CC34CC5CC(CC(C5)C3)C4)[C@@H]2c2ccc(CO)cc2I)cc1 | 1.38 | -3.41 | 0.261 | 0.408 | -0.266 | -0.0643 | -0.312 | 0.769 | 0.757 | 0.962
